The nature of assay [1]: antimalarial activity against Dd2 strain (AID 2302;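 active = growth inhibition above 50% at the single 2 µM test dose, taken to imply half-maximal potency below 2 µM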;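 also: 0% = DMSO untreated growth and 100% = chloroquine plus artemisinin killed control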). The following applies: P. falciparum Dd2 in RBCs, LDH growth readout, 72 h; at 2 µM; stronger effect = higher value.
Assay [2] in a line: human hepatoma cell viability loss – ATP luminescence, cytotoxicity control for P. falciparum antimalarial project, primary screen (AID 2303;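 active = inhibition above 50%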;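 also: 0% = DMSO wells and 100% = digitonin-killed cells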). Conditions: HepG2 viability, 24-48 h, at 10 µM, stronger effect = higher value.
For assay [3], the target named is L-lactate dehydrogenase (Plasmodium falciparum (isolate CDC / Honduras)) (UniProt Q27743). In words: PfLDH activity inhibition – cell lysate, 3D7 strain, counter-screen for P. falciparum growth inhibition project (AID 2304; call rule not given here;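 also: 0% = vehicle and 100% = reference inhibitor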). The following applies: P. falciparum 3D7 crude extract, LDH APAD/NBT absorbance; at 2 µM; stronger effect = higher value. Background: Counterscreens check selectivity or assay interference.

Assay [4] in a line: inhibition of 3D7 malaria parasite growth – strain 3D7 (AID 2306; call rule not given here;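 also: 0% = DMSO wells and 100% = chloroquine plus artemisinin control wells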). The following applies: P. falciparum 3D7 erythrocytic growth, LDH absorbance, 72 h; at 2 µM; stronger effect = higher value.
A short description of assay [5]: P. berghei load reduction in hepatocytes – cell-based, HepG2, luciferase luminescence, HepG2 viability, primary screen (AID 624349; in the data active = parasite load remaining mostly below about 12%, no sharp cut-off; inactive = mostly above about 10%;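 also: 100% = mean of DMSO negative control wells on the same plate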). The following applies: P. berghei liver stage in HepG2, luciferase luminescence, concentration not given here; parasite load remaining: stronger effect = lower value; viability: measured here: HepG2 viability without parasites.
The target in assay [6] is 6-phosphogluconate dehydrogenase, decarboxylating (Homo sapiens) (UniProt P52209). In words: inhibition of human phosphogluconate dehydrogenase – biochemical, recombinant enzyme, NADPH absorbance, primary screen (AID 1159550). The following applies: recombinant 6PGD, NADPH absorbance 341 nm; at 10 µM; stronger effect = higher value.
Assay [7] has as its target Calcium-dependent protein kinase 1 (Plasmodium falciparum (isolate 3D7)) (UniProt P62344). In words: PfCDPK1 kinase inhibitors, biochemical, TCAMS library (AID 1159585; cut-off not given, nearly all actives have IC50 up to about 0.98 µM;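 also: inhibitors leave more ATP so luminescence rises with inhibition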). Conditions: recombinant PfCDPK1, Kinase-Glo ATP depletion luminescence.
The target in assay [8] is Plasmodium falciparum protein kinase 6 (PK6, PF3D7_1337100) (UniProt Q8IDW1). As to the kind of experiment: PfPK6 kinase inhibitors, biochemical, TCAMS library (AID 1159586; call rule not given here). Conditions: recombinant PfPK6, Kinase-Glo ATP depletion luminescence. (Kinase-Glo measures the ATP left after a reaction by luminescence.)
For assay [9], the target named is Protein kinase 7 (PK7), Plasmodium falciparum 3D7 (PF3D7_0213400) (UniProt Q7YTF7). In words: inhibition of Plasmodium PK7 catalytic activity – biochemical, TCAMS antimalarial set, Kinase-Glo luminescence (AID 1159587; call rule not given here). Conditions: recombinant PfPK7, Kinase-Glo ATP depletion luminescence.
In assay [10] the target is Calcium-dependent protein kinase 4 (Plasmodium falciparum (isolate 3D7)) (UniProt Q8IBS5). As to the kind of experiment: PfCDPK4 kinase inhibitors, biochemical, TCAMS library (AID 1159588; cut-off not given, nearly all actives have IC50 up to about 0.91 µM). The following applies: recombinant PfCDPK4, Kinase-Glo ATP depletion luminescence.
A short description of assay [11]: viability loss with induced miR-34 in A549 – imaging, A549 dox-inducible miR-34, nuclei and caspase counts, primary screen (AID 1347080;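 active = compounds whose cell count with miR-34 switched on is under 0.7 times the count with it off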). The following applies: A549 miR-34 inducible, Hoechst nuclei count, 48 h.
Assay [12] concerns the target NAD(+) hydrolase SARM1 (Homo sapiens) (UniProt Q6SZW1). In words: blocking NAD cleavage by SARM1 SAM-TIR – cell lysate, NAD-Glo luminescence (AID 1508614;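 active = compound whose remaining NAD level is above about 45 nM, limit read from the data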;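 also: higher remaining NAD means stronger inhibition of SARM1 NADase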). Conditions: SAM-TIR HEK293T lysate NADase, at 1 µM, stronger effect = higher value.
Assay [13] concerns the target Mitogen-activated protein kinase 7 (Homo sapiens) (UniProt Q13164). In words: Gal4-ERK5 driven luciferase induction – cell-based, HTS, primary screen (AID 1508626;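 active = luciferase signal above three times the same-plate solvent-only control wells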;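 also: luciferase driven by Gal4-ERK5 fusion binding five Gal4 sites before minimal TATA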). Conditions: HeLa Gal4-ERK5 transactivation, 18 h, at 5 µM, stronger effect = higher value.
Assay [14] in a line: blockers of polyQ-driven CASP3 activation – cell-based (AID 1583). The following applies: polyglutamine-induced caspase-3 activation, cell assay; stronger effect = higher value;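 tested at 10 µM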.
The nature of assay [15]: yeast 75Q aggregation reduction – 75Q-TubU reporter (AID 1593). The following applies: Yeast 75Q polyglutamine aggregation reporter.
Assay [16] is described as follows: restoration of touch response, mutant HTT neurons – whole organism, C. elegans mechanosensory neurons, N-terminal huntingtin (AID 1599). The following applies: C. elegans polyQ-huntingtin mechanosensory neurons, stronger effect = higher value.
Assay [17] is described as follows: blockers of cytochrome c efflux from mitochondria – biochemical, purified mitochondria (AID 1603).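 Also: mouse liver mitochondria challenged with calcium chloride; signal normalized to the plate average as 100%.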 Conditions: stronger effect = lower value.
Assay [18] is described as follows: polyglutamine aggregate formation blockers (AID 1604). Conditions: polyglutamine-induced protein aggregation inhibition assay; stronger effect = higher value; tested at 2.5 µM.
Assay [19] is described as follows: glutamate transport activators, MN-1 cells, MN-1 cell line (AID 1612).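 Also: tested at 1 µM final; 0% = mean of DMSO vehicle wells on each plate; positive means more glutamate uptake than control and negative means less.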 Conditions: MN-1 motor neuron cells, stronger effect = higher value.
Assay [20] in a line: GFP-Q80 aggregate reduction, neuronal-like cells, cell-based, NGF-treated PC12, GFPQ80 (AID 1614).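 Also: lower means fewer inclusions and 0 means no inclusions at all.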 Conditions: PC12 NGF-treated GFP-polyQ80 inclusion reduction.
Assay [21] in a line: 75Q-TubH aggregate inhibition, S. cerevisiae, yeast (AID 1616). Conditions: S. cerevisiae 75Q-TubH polyglutamine aggregation suppression; stronger effect = higher value.
The nature of assay [22]: EMT-state selective cytotoxicity in co-culture – imaging, PC-3E GFP, TEM4-18 mCherry, primary screen (AID 1345086;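 active = compounds killing one labelled cell type while sparing the other, by normalised counts and ratio limits, not self-fluorescent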;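 as to all read-outs here: cells exposed to compound for 72 h before imaging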;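 as to red/green cell ratio (normalised): normalised mesenchymal count divided by normalised epithelial count so high means epithelial killing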). Conditions: PC-3E GFP / TEM4-18 mCherry co-culture, imaging cell counts, at 1 µM; for red/green cell ratio (normalised): actives lie on both sides.
The subject of assay [23] is Aerobactin synthetase IucA (Klebsiella pneumoniae hvKP1). In words: IucA enzyme inhibition, primary screen, biochemical, Spectrum library (AID 1346200; call rule not given here;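 also: 100% = wells without compound and 0% = wells lacking enzyme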). The following applies: malachite green pyrophosphate, A620, at 8 µM, stronger effect = lower value.

Several values for one entry are separate records, joined by “and”; a condition that tells them apart may be missing. Identical values can stand only once. For some assays here: Entries with a potency or affinity are not part of this list. Activity calls are given as the source filed them.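 The calls were made as follows, unless noted: active = at least 20% inhibition of 6-phosphogluconate dehydrogenase activity; inactive = the rest.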

Usually inhibition stands for the change of the read-out against control, counted positive when it falls. A word on the viability: it is a read-out of living cells in per cent, often relative to untreated cells.

6-phosphogluconate dehydrogenase, decarboxylating (Homo sapiens), sequence (P52209 whole entry, looked up): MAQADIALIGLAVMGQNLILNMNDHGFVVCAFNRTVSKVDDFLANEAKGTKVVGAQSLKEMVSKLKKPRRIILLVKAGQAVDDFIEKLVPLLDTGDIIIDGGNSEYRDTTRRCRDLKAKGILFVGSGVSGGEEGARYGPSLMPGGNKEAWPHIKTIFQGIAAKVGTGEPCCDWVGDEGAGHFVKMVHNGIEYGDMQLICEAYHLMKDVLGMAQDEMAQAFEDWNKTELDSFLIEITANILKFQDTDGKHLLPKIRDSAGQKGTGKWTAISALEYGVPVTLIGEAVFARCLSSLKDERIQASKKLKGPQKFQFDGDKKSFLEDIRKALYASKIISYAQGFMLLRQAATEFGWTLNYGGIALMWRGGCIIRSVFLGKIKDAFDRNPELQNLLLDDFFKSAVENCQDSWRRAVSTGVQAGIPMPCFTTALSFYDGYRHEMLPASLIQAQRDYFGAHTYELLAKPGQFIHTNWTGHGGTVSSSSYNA
Mitogen-activated protein kinase 7 (Homo sapiens), sequence (Q13164 whole entry, looked up, the tested form may be a part): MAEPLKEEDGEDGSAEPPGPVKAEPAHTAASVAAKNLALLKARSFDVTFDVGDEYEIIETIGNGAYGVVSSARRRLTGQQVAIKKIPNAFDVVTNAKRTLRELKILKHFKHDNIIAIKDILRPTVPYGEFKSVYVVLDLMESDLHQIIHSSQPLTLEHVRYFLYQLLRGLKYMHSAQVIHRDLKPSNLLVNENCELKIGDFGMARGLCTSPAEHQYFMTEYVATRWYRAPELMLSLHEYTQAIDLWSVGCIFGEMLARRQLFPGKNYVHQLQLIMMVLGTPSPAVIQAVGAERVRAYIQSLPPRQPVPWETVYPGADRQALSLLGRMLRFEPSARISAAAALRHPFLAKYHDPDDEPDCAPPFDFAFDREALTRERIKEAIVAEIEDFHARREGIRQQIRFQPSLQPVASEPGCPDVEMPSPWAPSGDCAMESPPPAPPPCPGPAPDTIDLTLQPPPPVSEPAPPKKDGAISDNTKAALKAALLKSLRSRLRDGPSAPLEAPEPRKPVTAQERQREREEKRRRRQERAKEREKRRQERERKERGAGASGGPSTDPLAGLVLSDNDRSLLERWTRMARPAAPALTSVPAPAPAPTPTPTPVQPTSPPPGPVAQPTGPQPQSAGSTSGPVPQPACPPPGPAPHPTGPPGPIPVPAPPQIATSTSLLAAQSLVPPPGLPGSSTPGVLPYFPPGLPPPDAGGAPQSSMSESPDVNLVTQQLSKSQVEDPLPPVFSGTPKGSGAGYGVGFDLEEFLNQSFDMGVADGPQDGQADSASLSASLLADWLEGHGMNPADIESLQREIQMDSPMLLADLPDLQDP
NAD(+) hydrolase SARM1 (Homo sapiens), sequence (Q6SZW1 whole entry, looked up, the tested form may be a part): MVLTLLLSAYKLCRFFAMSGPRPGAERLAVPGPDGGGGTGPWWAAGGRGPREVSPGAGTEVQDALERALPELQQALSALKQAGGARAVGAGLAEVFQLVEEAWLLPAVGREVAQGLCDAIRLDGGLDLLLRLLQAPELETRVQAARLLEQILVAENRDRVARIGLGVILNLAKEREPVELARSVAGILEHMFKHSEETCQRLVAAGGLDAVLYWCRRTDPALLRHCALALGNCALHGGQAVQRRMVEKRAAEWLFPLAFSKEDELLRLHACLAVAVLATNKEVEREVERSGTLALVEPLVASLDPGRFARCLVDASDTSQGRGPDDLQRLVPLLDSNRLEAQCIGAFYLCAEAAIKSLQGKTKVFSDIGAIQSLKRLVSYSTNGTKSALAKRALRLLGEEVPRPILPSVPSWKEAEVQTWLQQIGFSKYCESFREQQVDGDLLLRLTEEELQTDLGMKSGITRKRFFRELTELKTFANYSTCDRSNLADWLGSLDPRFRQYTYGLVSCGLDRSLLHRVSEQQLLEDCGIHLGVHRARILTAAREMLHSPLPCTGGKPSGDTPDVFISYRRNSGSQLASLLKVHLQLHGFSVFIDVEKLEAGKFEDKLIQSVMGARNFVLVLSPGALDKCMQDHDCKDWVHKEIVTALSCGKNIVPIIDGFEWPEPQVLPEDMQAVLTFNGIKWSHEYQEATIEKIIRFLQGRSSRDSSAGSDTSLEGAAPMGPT
Plasmodium falciparum protein kinase 6 (PK6, PF3D7_1337100), sequence (Q8IDW1 1-305): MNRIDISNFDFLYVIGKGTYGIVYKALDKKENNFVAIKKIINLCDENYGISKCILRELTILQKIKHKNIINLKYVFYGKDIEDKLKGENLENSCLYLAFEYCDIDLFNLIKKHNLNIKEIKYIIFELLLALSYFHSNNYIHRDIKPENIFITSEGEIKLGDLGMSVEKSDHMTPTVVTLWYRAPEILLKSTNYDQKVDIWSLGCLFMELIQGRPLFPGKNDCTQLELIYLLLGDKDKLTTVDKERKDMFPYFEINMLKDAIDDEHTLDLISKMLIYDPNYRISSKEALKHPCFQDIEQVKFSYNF
Calcium-dependent protein kinase 1 (Plasmodium falciparum (isolate 3D7)), sequence (P62344 whole entry, looked up): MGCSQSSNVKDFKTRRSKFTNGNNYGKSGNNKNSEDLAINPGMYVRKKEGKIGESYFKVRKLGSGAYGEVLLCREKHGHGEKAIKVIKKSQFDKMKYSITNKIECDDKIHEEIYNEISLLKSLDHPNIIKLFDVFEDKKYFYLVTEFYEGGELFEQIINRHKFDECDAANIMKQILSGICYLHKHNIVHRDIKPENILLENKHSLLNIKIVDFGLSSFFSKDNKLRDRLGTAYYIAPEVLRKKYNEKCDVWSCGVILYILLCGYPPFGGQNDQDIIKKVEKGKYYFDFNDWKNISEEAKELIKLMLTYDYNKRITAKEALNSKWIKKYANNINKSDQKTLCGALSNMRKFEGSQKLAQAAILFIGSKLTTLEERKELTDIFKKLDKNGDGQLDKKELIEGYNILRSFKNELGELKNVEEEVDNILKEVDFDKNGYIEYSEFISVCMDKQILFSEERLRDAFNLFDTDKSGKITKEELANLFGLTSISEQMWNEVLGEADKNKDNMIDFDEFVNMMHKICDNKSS
L-lactate dehydrogenase (Plasmodium falciparum (isolate CDC / Honduras)), sequence (Q27743 whole entry, looked up): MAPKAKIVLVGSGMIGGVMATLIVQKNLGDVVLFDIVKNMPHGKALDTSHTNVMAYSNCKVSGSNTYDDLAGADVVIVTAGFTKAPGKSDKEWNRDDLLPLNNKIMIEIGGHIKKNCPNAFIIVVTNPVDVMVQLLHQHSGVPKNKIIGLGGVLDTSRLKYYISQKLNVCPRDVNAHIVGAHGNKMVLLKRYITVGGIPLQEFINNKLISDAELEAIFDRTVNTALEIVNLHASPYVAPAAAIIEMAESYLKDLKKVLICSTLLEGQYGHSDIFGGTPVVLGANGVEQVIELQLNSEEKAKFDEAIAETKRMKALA
Protein kinase 7 (PK7), Plasmodium falciparum 3D7 (PF3D7_0213400), sequence (Q7YTF7 1-343): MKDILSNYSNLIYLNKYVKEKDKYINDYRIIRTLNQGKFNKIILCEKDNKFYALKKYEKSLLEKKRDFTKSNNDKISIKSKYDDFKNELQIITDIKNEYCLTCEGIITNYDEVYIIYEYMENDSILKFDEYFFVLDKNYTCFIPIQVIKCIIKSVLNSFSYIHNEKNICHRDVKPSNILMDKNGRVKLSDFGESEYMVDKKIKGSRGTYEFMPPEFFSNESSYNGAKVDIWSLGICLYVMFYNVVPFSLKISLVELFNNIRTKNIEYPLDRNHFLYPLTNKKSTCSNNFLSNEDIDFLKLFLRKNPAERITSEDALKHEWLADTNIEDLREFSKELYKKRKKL
Calcium-dependent protein kinase 4 (Plasmodium falciparum (isolate 3D7)), sequence (Q8IBS5 whole entry, looked up): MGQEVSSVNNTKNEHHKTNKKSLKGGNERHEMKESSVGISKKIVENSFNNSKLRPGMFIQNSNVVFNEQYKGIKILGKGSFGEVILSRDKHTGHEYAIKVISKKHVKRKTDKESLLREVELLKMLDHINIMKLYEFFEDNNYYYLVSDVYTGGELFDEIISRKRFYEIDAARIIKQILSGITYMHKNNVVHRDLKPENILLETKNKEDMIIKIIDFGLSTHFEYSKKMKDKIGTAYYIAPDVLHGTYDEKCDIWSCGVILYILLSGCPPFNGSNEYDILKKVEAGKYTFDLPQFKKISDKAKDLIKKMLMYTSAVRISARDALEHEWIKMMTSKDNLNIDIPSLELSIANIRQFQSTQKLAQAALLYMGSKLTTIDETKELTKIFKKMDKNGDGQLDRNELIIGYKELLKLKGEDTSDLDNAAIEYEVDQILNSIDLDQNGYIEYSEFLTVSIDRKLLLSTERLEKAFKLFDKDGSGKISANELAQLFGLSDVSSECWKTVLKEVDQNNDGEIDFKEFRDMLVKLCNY

For `C=C[C@H]1CN2CC[C@H]1C[C@@H]2[C@@H](O)c1ccnc2ccccc12`, the figures for the growth inhibition in assay [1] and in [4] were 2% (inactive) and 101% (active), respectively. The inhibition is -7% (inactive) in assay [2], 3% (inactive) in assay [3] and -5.19% (inactive) in [6]. Further, the parasite load remaining in assay [5] is 63% (inactive). Moreover, the viability in [5] was determined as 116%. For the same molecule, the result in [7], in [8], in assay [9] and in assay [10] was inactive. Moreover, the fold change is 0.868 (inactive) in [11] (stronger effect = lower value, cell number ratio, induced over uninduced) and 1.48 in assay [11] (measured here: relative caspase fold change +Dox/-Dox). The cell count amounted to 8930 in [11] (measured here: total cells with miR-34 induction, stronger effect = lower value) and 10300 in assay [11] (measured here: total cells without miR-34 induction). Further, in assay [12], the remaining NAD is 10 nM (inactive). Further, the luciferase signal in [13] was 40 AU (inactive).

Consider `CC(=O)O[C@H]1CC[C@@]2(C)[C@@H](CC[C@@H]3[C@@H]2CC[C@]2(C)C(=O)CC[C@@H]32)C1`, for which, in assay [6], the inhibition is 0.969% (inactive).

On to `CNC(=O)O/N=C/C(C)(C)SC`, for which the inhibition in [6] is -1.92% (inactive).

Turning to `CO[C@H]1C[C@H](O[C@H]2CC[C@]3(C=O)[C@H]4CC[C@]5(C)[C@@H](C6=CC(=O)OC6)CC[C@]5(O)[C@@H]4CC[C@]3(O)C2)O[C@H](C)[C@H]1O`, in assay [6], the inhibition is -5.2% (inactive).

Take `COc1cc2c(cc1OC)[C@H]1C(=O)c3ccc4c(c3O[C@H]1CO2)C[C@@H](C(C)C)O4`: the inhibition in assay [6] was -1.45% (inactive).

With `O=c1ccc2cc(O[C@@H]3O[C@H](CO)[C@@H](O)[C@H](O)[C@H]3O)c(O)cc2o1`, the inhibition was -24.4% in assay [14] and -2.58% (inactive) in assay [6]. The molecule also returned a score in [15] of 1.12. Besides, in [16], the rescue above control was -7.81. In addition, the cytochrome c release ratio in assay [17] came out at 0.85. In assay [18], this molecule returned an inhibition of aggregation of 54.9%. Further, the glutamate uptake change in assay [19] worked out at 18.9%. This molecule displayed an inclusion score in assay [20] of 2. The aggregation suppression score in [21] came to 1. Further, the parasite load remaining in assay [5] is 71.6% (inactive). Besides, the viability in [5] is 71.7%. The red/green cell ratio (normalised) in assay [22] is 1.25 (inactive); in assay [22] (counts scaled to control wells, 1 = unselective) it was 0.97 (inactive). Further, the normalised cell number in assay [22] (measured here: epithelial PC-3E GFP cell survival) was 0.87 and 1.04; in assay [22] (measured here: mesenchymal TEM4-18 mCherry cell survival) it was 1.09 and 1. Also, in assay [23], the activity remaining was 95.9% (inactive). Moreover, the luciferase signal in assay [13] was 92 AU (inactive).

The values are drawn from PubChem BioAssay.
